The results in this text go back to PubChem BioAssay (NCATS).

Experiment [1] can be described thus: qHTS for identification of novel therapeutic agents for treatment of microphthalmiaassociated transcription factor (MiT) renal cell carcinoma (RCC) (AID 1963991). As to conditions: CellTiter-Glo, 48 h, stronger effect = lower value. The method in brief:
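Three TFE3-fusion RCC cell lines (UOK109, UOK124, UOK145), 500 cells/well, were exposed to the 1912-compound MIPE 4.0 library for 48 hours at 37 C. Viability was read by CellTiter-Glo luminescence, normalised to DMSO (100%) and empty wells (0%), with 11-concentration curve fits.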

Experiment [2] can be described thus: qHTS profiling for inhibitors of Plasmodium falciparum proliferation (AID 504749). Further: potency means the concentration at half of the fitted maximal effect.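 On activity, negative = inhibition: 0% = DMSO vehicle and full inhibition = artemisinin control.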 On all read-outs here: nearly all actives have a fitted effect of over 60% in size. Conditions: P. falciparum in erythrocytes, SYBR Green DNA, 72 h; for activity, negative = inhibition: at 28.7 µM (top of the series). The method in brief: (§1)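 Readout was DNA-dye fluorescence from lysed cultures, ex 485/em 535 nm. Parasitized red cells had grown 72 h with compound; data scaled between 0.29 uM artemisinin and DMSO wells and corrected using vehicle-only plates.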
Background: In qHTS, concentration-response curves come from the screen itself.

Another experiment concerns 3D7. Described as above. Conditions: P. falciparum in erythrocytes, SYBR Green DNA, 72 h; series mostly up to 28.7 µM. The method in brief: as §1
For another experiment, the system named is 7G8. The experiment is described as above. As to conditions: P. falciparum in erythrocytes, SYBR Green DNA, 72 h; series mostly up to 28.7 µM. A digest of the protocol: as §1
The subject of another experiment is AA1029. The description is as above. Conditions: P. falciparum in erythrocytes, SYBR Green DNA, 72 h; series mostly up to 28.7 µM. The method in brief:
as §1

The test system of the next experiment is AS120. Described as above. Conditions: P. falciparum in erythrocytes, SYBR Green DNA, 72 h; series mostly up to 28.7 µM. The method in brief: as §1
The next experiment deals with ATS189. Described as above. As to conditions: P. falciparum in erythrocytes, SYBR Green DNA, 72 h; series mostly up to 28.7 µM. The method in brief: as §1
The next experiment concerns ATS95. The description is as above. As to conditions: P. falciparum in erythrocytes, SYBR Green DNA, 72 h; series mostly up to 28.7 µM. A digest of the protocol: as §1
In another experiment the test system is C2A. The experiment is described as above. As to conditions: P. falciparum in erythrocytes, SYBR Green DNA, 72 h; series mostly up to 28.7 µM. A digest of the protocol:
as §1

For the next experiment, the system named is CP185. The description is as above. Conditions: P. falciparum in erythrocytes, SYBR Green DNA, 72 h; series mostly up to 28.7 µM. A digest of the protocol:
as §1

The subject of another experiment is CP191. Described as above. Conditions: P. falciparum in erythrocytes, SYBR Green DNA, 72 h; series mostly up to 28.7 µM. The method in brief:
as §1

Another experiment has as its system CP192. The experiment is described as above. As to conditions: P. falciparum in erythrocytes, SYBR Green DNA, 72 h; series mostly up to 28.7 µM. The method in brief:
as §1

A further experiment deals with CP194. Described as above. Conditions: P. falciparum in erythrocytes, SYBR Green DNA, 72 h; series mostly up to 28.7 µM. A digest of the protocol:
as §1

The next experiment relates to CP201. Described as above. As to conditions: P. falciparum in erythrocytes, SYBR Green DNA, 72 h; series mostly up to 28.7 µM. The method in brief:
as §1

The next experiment has as its system CP211. Described as above. Conditions: P. falciparum in erythrocytes, SYBR Green DNA, 72 h; series mostly up to 28.7 µM. A digest of the protocol: as §1
The next experiment has as its system CP215. Described as above. As to conditions: P. falciparum in erythrocytes, SYBR Green DNA, 72 h; series mostly up to 28.7 µM. A digest of the protocol:
as §1

In another experiment the test system is CP217. Described as above. Conditions: P. falciparum in erythrocytes, SYBR Green DNA, 72 h; series mostly up to 28.7 µM. The method in brief: as §1
The next experiment relates to CP203. The experiment is described as above. Conditions: P. falciparum in erythrocytes, SYBR Green DNA, 72 h; series mostly up to 28.7 µM. A digest of the protocol:
as §1

Setting [3] is: TFE3-RCC UOK109 viability, measured here: UOK109 Z-AUC.
Setting [4] is: TFE3-RCC viability, measured here: UOK124 Z-AUC.
The mark [5] stands for this setting: TFE3-RCC viability, measured here: UOK145 Z-AUC.

Inconclusive results are not listed. Active and inactive are the calls of the source. The call rests on the fitted dose curve; in most records, active means well fitted inhibition curve with a large enough effect; inconclusive means small, poorly fitted or top-dose-only effect; inactive means flat fitted curve, though single readings scatter.

As to `O=C(NCCO[N+](=O)[O-])c1cccnc1`, the z-score in experiment [1] (setting [3]) was 1.2; in [1] (setting [4]), 0.824; in experiment [1] (setting [5]), 0.646. Further, the results for the activity, negative = inhibition in [2] (parasite line A) and in experiment [2] (parasite line B) were 22.6% (inactive) and 3.27% (inactive), respectively. The Potency entry with 3D7, with 7G8, in the experiment with AA1029, with AS120, with ATS189 and with ATS95 was “inactive” throughout. The Potency entry with C2A, with CP185, with CP191, in the experiment on CP192, with CP194 and in the experiment on CP201 was “inactive” each time. Further, the Potency entry in the experiment with CP211, with CP215 and in the experiment with CP217 was “inactive” throughout.

Consider `CN1CCC(=C2c3ccccc3CCc3sccc32)CC1`, for which the activity, negative = inhibition in [2] (parasite line A) is -27.4% (inactive); in [2] (parasite line B) it was -20.6% (inactive). Further, the Potency result in the experiment with 3D7 and in the experiment on C2A was “inactive” throughout. In addition, the Potency with 7G8 is 11.2 µM (active); in the experiment with AA1029 it was 6.31 µM (active).

In the case of `Cc1cccc(C)c1OCC(=O)N[C@@H](Cc1ccccc1)[C@@H](O)C[C@H](Cc1ccccc1)NC(=O)[C@H](C(C)C)N1CCCNC1=O`, the Potency was 8.91 µM (active) in experiment [2] (parasite line A); 5.01 µM (active) in experiment [2] (parasite line B); 7.08 µM (active) in the experiment on 3D7; 0.794 µM (active) in the experiment on 7G8; 3.55 µM (active) in the experiment on AA1029; 1.41 µM (active) in the experiment with AS120. Further, the Potency with ATS189 is 3.98 µM (active); in the experiment on ATS95, 3.98 µM (active); with C2A it was 11.2 µM (active); in the experiment on CP185 it was 10 µM (active); in the experiment on CP191, 5.62 µM (active); in the experiment on CP192 it was 6.75 µM (active). Moreover, the Potency in the experiment on CP194 was 7.57 µM (active); with CP201 it was 10.7 µM (active); with CP211 it was 7.57 µM (active); in the experiment on CP215, 6.01 µM (active); in the experiment on CP217, 3.98 µM (active).

For `O=C(O)c1cccnc1Nc1cccc(C(F)(F)F)c1`, the z-score in [1] (setting [3]) worked out at 0.327; in experiment [1] (setting [4]), 0.739; in [1] (setting [5]), 0.463. For the same compound, the activity, negative = inhibition in experiment [2] (parasite line A) was 8.39% (inactive); in [2] (parasite line B), 13.5% (inactive). For the same compound, the Potency entry with 3D7, with 7G8, with AA1029, in the experiment with AS120, with ATS189 and in the experiment with ATS95 was “inactive” each time. The Potency result with C2A, in the experiment on CP185, in the experiment with CP191, in the experiment on CP192, with CP194 and in the experiment on CP201 was “inactive” in each case. Moreover, the Potency entry in the experiment on CP203, in the experiment with CP211, in the experiment with CP215 and in the experiment on CP217 was “inactive” each time.

Take `CN(c1nccc(=O)[nH]1)C1CCN(c2nc3ccccc3n2Cc2ccc(F)cc2)CC1`: the activity, negative = inhibition in experiment [2] (parasite line A) was -22.1% (inactive); in experiment [2] (parasite line B), -10.5% (inactive). The Potency entry in the experiment with 3D7, in the experiment on ATS189, in the experiment with C2A, in the experiment on CP185, in the experiment with CP191 and with CP192 was “inactive” each time. For the same compound, the Potency result in the experiment on CP201 was “inactive”. Also, in the experiment on 7G8, the Potency was 11.2 µM (active).

For the compound `O=C1c2c(O)cc(O)cc2OC(c2ccc(O)c(O)c2)C1O` (stereo not given), the z-score is -0.477 in experiment [1] (setting [3]), 0.528 in experiment [1] (setting [4]) and 0.535 in experiment [1] (setting [5]).

Take `CC(C)c1nc(CN(C)C(=O)N[C@H](C(=O)N[C@@H](Cc2ccccc2)C[C@H](O)[C@H](Cc2ccccc2)NC(=O)OCc2cncs2)C(C)C)cs1`: the z-score is -0.114 in [1] (setting [3]), -0.388 in experiment [1] (setting [4]) and 0.0556 in experiment [1] (setting [5]).
